About 83,000 compounds went through this panel and 20% of them were active in at least one assay; those are over-represented in the sample as a whole.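 Values shown are percent growth following 48 h exposure of cells in 96-well plates to a single concentration of compound; below 10 was considered active.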 Calls of active or inactive are those of the source.
Columns and labels:
Assay in all cases: NCI-60 one-dose screen, 48 h (100 = growth as untreated, 0 = no growth, -100 = all killed)
Settings in all cases: 10 µM unless noted
T-47D breast = system: T-47D breast
BT-549 breast = system: BT-549 breast
MDA-MB-435 melanoma = system: MDA-MB-435 melanoma
SW-620 colon = system: SW-620 colon
MCF7 breast = system: MCF7 breast
HCT-116 colon = system: HCT-116 colon
HCC-2998 colon = system: HCC-2998 colon
KM12 colon = system: KM12 colon

Measured: growth

O=C(c1ccccc1)c1cc2ccccc2oc1=O
inactive: T-47D breast 85.5% | BT-549 breast 89.8% | MDA-MB-435 melanoma 109% | SW-620 colon 113% | MCF7 breast 108% | HCT-116 colon 99.4% | HCC-2998 colon 118%

O=C1C(=O)c2cccnc2-c2ncccc21
inactive: HCC-2998 colon 30.5%
active: T-47D breast -68.8% | BT-549 breast -11.7% | MDA-MB-435 melanoma -69.6% | SW-620 colon -95.6% | MCF7 breast -55.4% | HCT-116 colon -100%

COc1ccc(C(Cn2ccnc2)Sc2ccc(Cl)c(Cl)c2)cc1 (configuration not stated)
inactive: T-47D breast 79.3% | BT-549 breast 73.2% | MDA-MB-435 melanoma 84.1% | SW-620 colon 80.9% | MCF7 breast 79.6% | HCT-116 colon 48.5% | HCC-2998 colon 108% | KM12 colon 73.7%

CCCCCCCCCCCC[n+]1ccc(CCCCCCCCC)cc1
active: T-47D breast -62.3% | BT-549 breast -27.3% | MDA-MB-435 melanoma -85.5% | SW-620 colon -67% | MCF7 breast -5.44% | HCT-116 colon -91% | HCC-2998 colon -79.5%

O=C(Nc1ccc(Cl)c(Cl)c1)Nc1ccccc1O
inactive: T-47D breast 50.7% | BT-549 breast 105% | MDA-MB-435 melanoma 76.2% | SW-620 colon 90.1% | MCF7 breast 51.9% | HCT-116 colon 60.7% | HCC-2998 colon 80.4%

O=C1C=CC(=O)N1c1cccc2c1CCCC2
inactive: T-47D breast 86.5% | BT-549 breast 112% | MDA-MB-435 melanoma 88.5% | SW-620 colon 99.6% | MCF7 breast 88.3% | HCT-116 colon 95% | HCC-2998 colon 118% | KM12 colon 109%

CCC(=O)c1cc([N+](=O)[O-])c(Br)s1
active: T-47D breast -46.2% | HCT-116 colon 1.06%
inactive: BT-549 breast 108% | MDA-MB-435 melanoma 96.9% | SW-620 colon 35.4% | MCF7 breast 62.6% | HCC-2998 colon 92.7%

CC12CCC(O)CC1=CCC1C2CCC2(C)C3=NN=CC3CC12 (configuration not stated)
inactive: T-47D breast 110% | BT-549 breast 124% | MDA-MB-435 melanoma 53% | SW-620 colon 103% | MCF7 breast 107% | HCT-116 colon 108% | HCC-2998 colon 107%

Cc1cc(C(=C2C=CC(=Nc3ccccc3)C=C2)c2ccc(Nc3ccccc3)cc2)ccc1N
active: T-47D breast -50.1% | BT-549 breast -88.9% | MDA-MB-435 melanoma -68% | SW-620 colon -70.4% | MCF7 breast -44.3% | HCT-116 colon 0.559% | HCC-2998 colon -90.7%

CC1(C)OC2C(COC(c3ccccc3)(c3ccccc3)c3ccccc3)OC(c3c[nH]c4c(N)ncnc34)C2O1 (configuration not stated)
inactive: T-47D breast 43.2% | BT-549 breast 77.5% | MDA-MB-435 melanoma 62.4% | SW-620 colon 63.9% | MCF7 breast 35% | HCT-116 colon 46.7% | HCC-2998 colon 85.7%

Clc1ccc(Cc2nc3ccccc3s2)cc1
inactive: T-47D breast 79.6% | BT-549 breast 86.7% | MDA-MB-435 melanoma 92.5% | SW-620 colon 101% | MCF7 breast 77.4% | HCT-116 colon 97.8% | HCC-2998 colon 103%

CCCCCC[C@@H](O)C/C=C\CCCCCCCC(=O)OCCOC
inactive: T-47D breast 94.3% | BT-549 breast 99% | MDA-MB-435 melanoma 110% | SW-620 colon 102% | MCF7 breast 100%

O=C(Cc1ccccc1)C(F)(F)F
inactive: T-47D breast 95.4% | BT-549 breast 97.5% | MDA-MB-435 melanoma 104% | SW-620 colon 108% | MCF7 breast 103% | HCT-116 colon 95.5% | HCC-2998 colon 108% | KM12 colon 103%

O=C1C=CC(=O)N1c1ccccc1
inactive: T-47D breast 99.8% | BT-549 breast 97.1% | MDA-MB-435 melanoma 109% | SW-620 colon 80.9% | MCF7 breast 106% | HCT-116 colon 75.1% | HCC-2998 colon 98.7%

CSc1nc(C)c(C(=O)CCN2CCN(c3ccccn3)CC2)s1
inactive: T-47D breast 66.7% | BT-549 breast 113% | MDA-MB-435 melanoma 104% | SW-620 colon 100% | MCF7 breast 61.2% | HCT-116 colon 105% | HCC-2998 colon 106%

O=C1C=CC(=O)N1C1CCCCCCCCCCC1
active: SW-620 colon -27.4% | HCT-116 colon 0.595%
inactive: T-47D breast 56.9% | BT-549 breast 87.5% | MDA-MB-435 melanoma 82.6% | MCF7 breast 69.8% | HCC-2998 colon 106% | KM12 colon 104%

CCN(CC)CC(O)c1cc(-c2ccc(Cl)cc2)nc2cc(Cl)ccc12 (configuration not stated)
active: MCF7 breast -28.4% | HCT-116 colon -0.822% | KM12 colon -36.6%
inactive: T-47D breast 12.9% | BT-549 breast 81.6% | MDA-MB-435 melanoma 13.1% | SW-620 colon 31.5% | HCC-2998 colon 26.4%

O=C(c1ccc(O)c(Br)c1)c1ccc(O)c(Br)c1
inactive: T-47D breast 106% | BT-549 breast 100% | MDA-MB-435 melanoma 118% | SW-620 colon 109% | MCF7 breast 117% | HCT-116 colon 101% | HCC-2998 colon 105%

S=C=Nc1ccc(N2CCOCC2)cc1
inactive: T-47D breast 74.3% | BT-549 breast 97.1% | MDA-MB-435 melanoma 92% | SW-620 colon 103% | MCF7 breast 79.3% | HCT-116 colon 86.6% | HCC-2998 colon 99.3% | KM12 colon 103%
